“And” between values parts separate entries of the source, which are not always exact repeats. Equal entries are not always repeated. Results filed as inconclusive are left out. Where a call stands in place of a potency, no number is given. The source made the active and inactive calls. Unless noted, calls come from the whole dose curve; as a rule, active = well fitted curve in the direction sought with a large enough effect; inconclusive = small, poorly fitted or top-dose-only effect, or another doubt; inactive = no such curve, though single readings can be large; an effect the other way counts as inactive or inconclusive.
What was measured:
[1] = qHTS of pediatric cancer cell lines to identify multiple opportunities for drug repurposing: Primary screen for TC32 cells (AID 1347089); note: nearly all actives have a fitted effect of over 60% in size; note: potency is the fitted concentration of half-maximal effect
In short: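 In the primary qHTS, MIPE compounds were tested at 11 concentrations (0.78 nM to 46 µM) and NPC compounds at 8 (0.59 nM to 46 µM) on TC32 cells for 48 h. CellTiter-Glo luminescence gave viability.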

[2] = qHTS of pediatric cancer cell lines to identify multiple opportunities for drug repurposing: Primary screen for DAOY cells (AID 1347090); note: nearly all actives have a fitted effect of over 55% in size; note: potency is the fitted concentration of half-maximal effect
In short: (§1)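 Viability measured as metabolically active cells via CellTiter-Glo luminescence following 48 hours of compound exposure, 11-point dilutions in confirmatory testing. 500-1,000 cells/well plated 5 hours before dosing; controls were DMSO and 2.3 µM bortezomib.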

[3] = qHTS of pediatric cancer cell lines to identify multiple opportunities for drug repurposing: Primary screen for SJ-GBM2 cells (AID 1347091); note: potency is the fitted concentration of half-maximal effect
In short: as §1

[4] = qHTS of pediatric cancer cell lines to identify multiple opportunities for drug repurposing: Primary screen for A673 cells (AID 1347092); note: nearly all actives have a fitted effect of over 45% in size; note: potency is the fitted concentration of half-maximal effect
In short: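 48 h compound exposure, A673, 500-1,000 cells/well, 37 degrees C/5% CO2. MIPE: 11-point, 0.78 nM-46 µM; NPC: 8-point, 0.59 nM-46 µM (final). Readout CellTiter-Glo luminescence after 15 min RT.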

[5] = qHTS of pediatric cancer cell lines to identify multiple opportunities for drug repurposing: Primary screen for SK-N-MC cells (AID 1347093); note: potency is the fitted concentration of half-maximal effect
In short: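 Metabolically active cells were quantified by ATP-dependent luminescence (CellTiter-Glo, 15 min at room temperature) following 48 h treatment. Cells had been plated at 500-1,000 per well and settled for 5 h beforehand.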

[6] = qHTS of pediatric cancer cell lines to identify multiple opportunities for drug repurposing: Primary screen for BT-37 cells (AID 1347094); note: potency is the fitted concentration of half-maximal effect
In short: (§2)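 500-1,000 cells/well; 5 h pre-incubation 37 °C/5% CO2; compound pinned; 48 h; CellTiter-Glo, 15 min RT; luminescence. MIPE 11-pt from 0.78 nM, NPC 8-pt from 0.59 nM final. Bortezomib 2.3 µM final as positive control.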

[7] = qHTS of pediatric cancer cell lines to identify multiple opportunities for drug repurposing: Primary screen for NB-EBc1 cells (AID 1347095); note: potency is the fitted concentration of half-maximal effect
In short: as §2

[8] = molecular target: T1, Tyrosine-protein phosphatase non-receptor type substrate 1 (Homo sapiens) + Leukocyte surface antigen CD47 (Homo sapiens) (UniProt P78324+Q08722); experiment: CD47-SIRPalpha protein protein interaction - HTRF assay qHTS validation (AID 1347058; active = well fitted curve in the direction sought with a large enough effect in the signal ratio, not every such curve was filed as active; the % refers to the signal ratio; note: series mostly up to about 38 µM)
In short: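 Soluble extracellular domains (6His-CD47, Avi-tag-biotinylated SIRPalpha) in PBS pH 7.4 with 0.05% IGEPAL CA-630. Compounds were preincubated 30 min at RT with CD47 and anti-His-Eu, then SIRPalpha and SAV-XL665 were added. TR-FRET 665/615 ratio.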

[9] = molecular target: T1, Tyrosine-protein phosphatase non-receptor type substrate 1 (Homo sapiens) + Leukocyte surface antigen CD47 (Homo sapiens); experiment: CD47-SIRPalpha protein protein interaction - Alpha assay qHTS validation (AID 1347059);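 note: bead proximity luminescence from CD47 binding SIRPalpha after compound preincubation with SIRPalpha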
In short: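 SIRPalpha-biotin 25 nM + cpd, 30 min RT, dark; add CD47-His 12.5 nM, 30 min; add Ni-NTA/SAV beads 10 ug/mL, 30 min; AlphaScreen. Buffer PBS pH 7.4 + 0.05% IGEPAL CA-630. Non-biotinylated SIRPalpha as control inhibitor.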

[10] = molecular target: Parathyroid hormone/parathyroid hormone-related peptide receptor (Homo sapiens) (UniProt Q03431); experiment: qHTS for PTHR1 Agonists: Optimization Screen against the NCGC LOPAC library (AID 1347079);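 note: GloSensor cAMP luminescence in HEK-293 GP2 cells expressing human PTHR1 with IBMX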
In short: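 HEK-293 GP2 cells, PTHR1 + GloSensor cAMP; 3000 cells/well, o/n. Luciferin + IBMX 0.5mM each (stock), 1 hr 37C. Cpd titration, 1 hr 37C. Lum after 15 min RT. Ctrl M-PTH(1-15) top 10uM.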

Sequence of Parathyroid hormone/parathyroid hormone-related peptide receptor (Homo sapiens) (Q03431 whole entry, looked up): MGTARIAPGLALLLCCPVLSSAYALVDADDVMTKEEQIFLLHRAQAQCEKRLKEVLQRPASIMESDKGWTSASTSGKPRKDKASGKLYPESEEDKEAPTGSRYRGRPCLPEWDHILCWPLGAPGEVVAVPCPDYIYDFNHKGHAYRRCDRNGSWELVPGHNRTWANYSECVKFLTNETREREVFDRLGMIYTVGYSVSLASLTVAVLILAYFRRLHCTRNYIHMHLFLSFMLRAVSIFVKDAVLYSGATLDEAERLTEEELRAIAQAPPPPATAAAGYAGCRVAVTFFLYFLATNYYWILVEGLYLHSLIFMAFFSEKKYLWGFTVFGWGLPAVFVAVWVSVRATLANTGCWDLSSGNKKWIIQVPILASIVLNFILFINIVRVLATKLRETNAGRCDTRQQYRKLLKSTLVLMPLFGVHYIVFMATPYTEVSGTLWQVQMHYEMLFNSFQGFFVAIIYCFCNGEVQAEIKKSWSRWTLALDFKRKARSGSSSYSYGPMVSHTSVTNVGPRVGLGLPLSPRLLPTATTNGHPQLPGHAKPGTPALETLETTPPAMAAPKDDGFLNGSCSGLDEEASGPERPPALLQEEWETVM
T1 sequence (P78324 whole entry, looked up, the tested form may be a part): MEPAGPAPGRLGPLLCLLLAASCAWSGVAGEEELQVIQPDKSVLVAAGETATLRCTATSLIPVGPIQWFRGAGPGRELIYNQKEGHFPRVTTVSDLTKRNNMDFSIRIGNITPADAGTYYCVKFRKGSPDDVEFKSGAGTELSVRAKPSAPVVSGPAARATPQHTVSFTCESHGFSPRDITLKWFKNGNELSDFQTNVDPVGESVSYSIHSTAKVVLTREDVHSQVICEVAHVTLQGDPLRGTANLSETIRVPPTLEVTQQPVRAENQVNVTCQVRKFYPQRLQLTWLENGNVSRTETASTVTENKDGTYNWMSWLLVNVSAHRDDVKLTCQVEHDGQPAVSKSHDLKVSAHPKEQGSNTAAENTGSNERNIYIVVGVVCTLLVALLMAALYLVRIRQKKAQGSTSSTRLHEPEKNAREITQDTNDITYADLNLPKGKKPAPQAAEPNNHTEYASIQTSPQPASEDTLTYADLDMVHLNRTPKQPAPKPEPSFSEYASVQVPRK
T1 sequence (Q08722 whole entry, looked up, the tested form may be a part): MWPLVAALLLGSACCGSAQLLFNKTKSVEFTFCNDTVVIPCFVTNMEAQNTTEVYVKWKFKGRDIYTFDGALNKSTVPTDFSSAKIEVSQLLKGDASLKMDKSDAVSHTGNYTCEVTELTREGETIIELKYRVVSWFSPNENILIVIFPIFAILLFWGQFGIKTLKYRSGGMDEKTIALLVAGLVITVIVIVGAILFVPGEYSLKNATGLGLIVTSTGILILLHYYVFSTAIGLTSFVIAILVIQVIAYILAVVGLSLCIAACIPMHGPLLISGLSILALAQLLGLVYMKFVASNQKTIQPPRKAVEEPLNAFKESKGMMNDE

SMILES	Potency [1]	Potency [2]	Potency [3]	Potency [4]	Potency [5]	Potency [6]	Potency [7]	outcome [8]	outcome [9]	outcome [10]
COc1cc([C@@H]2c3cc4c(cc3[C@H](O)[C@H]3COC(=O)[C@H]23)OCO4)cc(OC)c1OC	167 nM (active) and 5.2 nM (active)	0.0335 µM (active)	23.7 nM (active) and 1 nM (active)	84.1 nM (active) and 1 nM (active)	53.1 nM (active) and 1 nM (active)	69.2 nM (active) and 1 nM (active)	8.4 nM (active) and 1 nM (active)	–	–	–
CCC(=O)O[C@]1(C(=O)CCl)[C@@H](C)C[C@H]2[C@@H]3CCC4=CC(=O)C=C[C@]4(C)[C@@]3(F)[C@@H](O)C[C@@]21C	inactive	inactive	inactive	inactive	26.6 µM (active) and 20.9 µM (active)	inactive	inactive	–	–	–
CC[C@H](NC(C)C)[C@H](O)c1ccc(O)c2[nH]c(=O)ccc12	inactive	inactive	inactive	inactive	inactive	inactive	inactive	–	–	–
CCN1CCCC1CNC(=O)c1cc(S(N)(=O)=O)ccc1OC (stereo not given)	inactive	–	inactive	inactive	inactive	inactive	inactive	inactive	inactive	inactive
NC(=O)c1ccc2[nH]ccc2c1	inactive	inactive	inactive	inactive	inactive	inactive	inactive	inactive	inactive	inactive
CO[C@@]12[C@H](COC(N)=O)C3=C(C(=O)C(C)=C(N)C3=O)N1C[C@@H]1N[C@@H]12	inactive	9.35 µM (active)	14.8 µM (active)	1.33 µM (active) and 1.18 µM (active)	266 nM (active) and 743 nM (active)	347 nM (active) and 1.72 µM (active)	335 nM (active) and 9.35 µM (active)	–	–	–
N[C@@H](Cc1ccc(O)c(O)c1)C(=O)O	inactive	inactive	inactive	–	18.7 µM (active)	inactive	inactive	inactive	inactive	inactive
Nc1[nH]c(=O)ncc1F	inactive	inactive	inactive	inactive	inactive	–	–	–	–	–
COc1cc(NS(=O)(=O)c2ccc(N)cc2)nc(OC)n1	inactive	inactive	inactive	inactive	inactive	inactive	inactive	–	–	–
CCN[C@H]1C[C@H](C)S(=O)(=O)c2sc(S(N)(=O)=O)cc21	inactive	inactive	inactive	inactive	inactive	inactive	inactive	–	–	–
CC1CC2C3CCC4=CC(=O)C=C[C@]4(C)[C@@]3(F)[C@@H](O)C[C@]2(C)[C@@]1(O)C(=O)CO (stereo not given in full)	inactive	inactive	inactive	–	13.2 µM (active)	inactive	inactive	inactive	inactive	inactive
CC(=O)[C@H]1CC[C@H]2[C@@H]3CCC4=CC(=O)CC[C@]4(C)[C@H]3CC[C@]12C	inactive	–	–	1.18 µM (active)	0.526 µM (active)	–	inactive	inactive	inactive	inactive
C[C@]12C=CC(=O)C=C1CC[C@@H]1[C@@H]2C(=O)C[C@@]2(C)[C@H]1CC[C@]2(O)C(=O)CO	inactive	inactive	inactive	inactive	inactive	inactive	inactive	–	–	–
CCn1cc(C(=O)O)c(=O)c2cc(F)c(N3CCN(C)CC3)cc21	inactive	inactive	inactive	inactive	inactive	inactive	inactive	–	–	–
Cc1ccc(S(=O)(=O)N[C@@H](Cc2ccccc2)C(=O)CCl)cc1	inactive	–	9.35 µM (active)	14.8 µM (active)	7.43 µM (active)	24.3 µM (active)	16.6 µM (active)	inactive	inactive	inactive
COc1cc2nc(N3CCCN(C)CC3)nc(NC3CCN(Cc4ccccc4)CC3)c2cc1OC	20.8 µM (active)	18.7 µM (active)	14.8 µM (active)	3.72 µM (active)	6.62 µM (active)	13.7 µM (active)	23.5 µM (active)	inactive	inactive	inactive
NC(=O)c1cccc(N)c1	inactive	–	inactive	inactive	–	inactive	inactive	inactive	inactive	inactive
CCOC(=O)[C@H](CCc1ccccc1)N[C@H]1CS[C@H](c2cccs2)CN(CC(=O)O)C1=O	inactive	–	–	–	–	–	–	–	–	–
COc1cc(NCc2ccc3nc(N)nc(N)c3c2C)cc(OC)c1OC	2.94 µM (active) and 33.3 nM (active)	3.72 µM (active) and 133 nM (active)	2.64 µM (active) and 29.9 nM (active)	3.72 µM (active) and 168 nM (active)	332 nM (active) and 11.9 nM (active)	1.53 µM (active) and 69.2 nM (active)	3.72 µM (active)	–	–	–
CC(C)NCC(O)c1ccc(NS(C)(=O)=O)cc1 (stereo not given)	inactive	–	inactive	–	10.5 µM (active)	inactive	inactive	inactive	inactive	inactive
Nc1nc(N)c2nc(CNc3ccc(C(=O)NC(CCC(=O)O)C(=O)O)cc3)cnc2n1 (stereo not given)	–	inactive	0.0833 µM (active)	–	0.0166 µM (active)	0.0485 µM (active)	–	–	inactive	inactive
O=C(O)C1CCCN(CCC=C(c2ccccc2)c2ccccc2)C1 (stereo not given)	inactive	inactive	inactive	–	–	inactive	inactive	inactive	inactive	inactive

SMILES	Potency [1]	Potency [2]	Potency [3]	Potency [4]	Potency [5]	Potency [6]	Potency [7]	outcome [8]	outcome [9]	outcome [10]
Cn1c(=O)c2c(ncn2CC(O)CO)n(C)c1=O (stereo not given)	inactive	inactive	inactive	inactive	inactive	inactive	inactive	–	–	–
CCCc1nc(C)c2c(=O)[nH]c(-c3cc(S(=O)(=O)N4CCN(CC)CC4)ccc3OCC)nn12	inactive	–	–	–	–	–	–	–	–	–
NC(=O)c1cccnc1	inactive	inactive	inactive	inactive	inactive	inactive	inactive	–	–	–
Cc1oc(=O)oc1CN1CCN(c2cc3c(cc2F)c(=O)c(C(=O)O)c2n3C(C)S2)CC1 (stereo not given)	inactive	inactive	inactive	inactive	inactive	inactive	inactive	–	–	–
C#CCN[C@@H]1CCc2ccccc21	inactive	inactive	inactive	inactive	inactive	inactive	inactive	–	–	–
CCN(CC)CC#CCOC(=O)C(O)(c1ccccc1)C1CCCCC1 (stereo not given)	inactive	–	–	inactive	inactive	inactive	inactive	–	–	inactive
COC(=O)Nc1nc2ccc(Sc3ccccc3)cc2[nH]1	1.33 µM (active) and 2.62 µM (active)	1.06 µM (active)	0.833 µM (active)	1.06 µM (active) and 935 nM (active)	841 nM (active) and 590 nM (active)	1.74 µM (active) and 3.06 µM (active)	0.469 µM (active)	–	–	–
CNS(=O)(=O)CCc1ccc2[nH]cc(C3CCN(C)CC3)c2c1	inactive	–	–	–	–	–	–	inactive	inactive	–
CC1=C(C(=O)O)N2C(=O)[C@@H](NC(=O)C(N)c3ccccc3)[C@H]2SC1 (stereo not given in full)	–	inactive	inactive	inactive	–	inactive	inactive	–	inactive	inactive
OCc1ccc(-c2nn(Cc3ccccc3)c3ccccc23)o1	inactive	inactive	inactive	–	–	inactive	inactive	inactive	inactive	inactive
CCCCS(=N)(=O)CCC(N)C(=O)O (stereo not given)	inactive	inactive	inactive	23.5 µM (active)	–	inactive	inactive	inactive	inactive	inactive
Cn1nnc2c(C(N)=O)ncn2c1=O	inactive	inactive	inactive	inactive	inactive	inactive	–	–	–	–
COc1cc2ncnc(Nc3cccc(Cl)c3)c2cc1OC	inactive	–	–	–	–	21.7 µM (active)	–	–	inactive	–
CCN(CC)CCn1c(=O)c(Cc2ccc(OC)cc2)nc2ccccc21	inactive	inactive	inactive	inactive	inactive	inactive	inactive	–	inactive	inactive
Nc1ccc(S(=O)(=O)Nc2ccccn2)cc1	inactive	inactive	inactive	inactive	inactive	inactive	inactive	–	–	–
CN1CCN(c2c(F)cc3c(=O)c(C(=O)O)cn4c3c2OCN4C)CC1	inactive	inactive	inactive	inactive	inactive	inactive	inactive	–	–	–
CCn1cc(C(=O)O)c(=O)c2cc(F)c(N3CCNCC3)cc21	inactive	inactive	inactive	inactive	inactive	inactive	inactive	–	–	–
CN1CCN(c2c(F)cc3c(=O)c(C(=O)O)cn(CCF)c3c2F)CC1	inactive	inactive	inactive	inactive	inactive	inactive	inactive	–	–	–
COc1ncnc(NS(=O)(=O)c2ccc(N)cc2)c1OC	inactive	inactive	inactive	inactive	inactive	inactive	inactive	–	–	–
O=c1oc2c(O)c(O)cc3c(=O)oc4c(O)c(O)cc1c4c23	inactive	inactive	inactive	inactive	inactive	inactive	inactive	–	–	–
COC(=O)Nc1nc2ccc(C(=O)c3ccccc3)cc2[nH]1	210 nM (active) and 3.3 µM (active)	106 nM (active) and 1.18 µM (active)	0.376 µM (active)	106 nM (active) and 935 nM (active)	53.1 nM (active) and 332 nM (active)	347 nM (active) and 2.43 µM (active)	0.188 µM (active)	–	–	–
O=S(=O)(c1cccc2cnccc12)N1CCCNCC1	inactive	inactive	inactive	18.7 µM (active)	inactive	inactive	inactive	–	–	–

From PubChem BioAssay (NCATS)
